# Experimental data: ChEMBL document CHEMBL4513216, “Probing the Open Global Health Chemical Diversity Library for Multistage-Active Starting Points for Next-Generation Antimalarials” (ACS Infect Dis, 2020)
# Out of some 69,000 compounds screened, about 8,600 (12%) showed an effect of 50% or more. This is one part of a sample in which strong results are shown more often than they occur.
# Tested on: Plasmodium berghei
# Test: Screen against P. berghei liver stage (PbLuc), transformed with Luciferase, at 10uM
# Assay type: functional, HepG2
# Details: tested at 10 uM
row,Compound,INHIBITION
1,O=C(CN(C1=NCCCC1)c1ccccc1)c1ccc2c(c1)OCCO2,33.3%
2,CCN1CCN(C(=O)c2cnc(Cc3c(Cl)cccc3Cl)nc2O)CC1,8.11%
3,COc1cc(C(=O)N2CCCC(CNS(C)(=O)=O)C2)ccc1C (stereo not given),7.12%
4,c1ccc(N2CCC(OCC3CCCCO3)CC2)nc1 (stereo not given),62.9%
5,Cn1ccnc1CNC(=O)CC1CCCCO1 (stereo not given),19.25%
6,Cc1ncsc1-c1nnc(C2CCN(Cc3ccc(Cl)cc3)CC2)o1,76.8%
7,OCC1CCCCN1c1ccc(-c2nc(-c3ccccc3F)no2)cn1 (stereo not given),91.8%
8,O=C(Nc1ccncc1)NC1CCN(c2ccccc2OC(F)F)C1 (stereo not given),79%
9,COCCn1ccc(=O)c(OCC(=O)Nc2ccccc2)c1C,-93.2%
10,Cc1ccc(-c2nc(CN3CCN(CC(=O)N(C)C)CC3)cs2)o1,15.3%
11,CCCN1CCN(C(=O)c2ccc3nc(C)oc3c2)[C@H]2CS(=O)(=O)C[C@H]21,33%
12,CC(OCC1CC1)C(=O)Nc1cccc(C(=O)Nc2ccccn2)c1 (stereo not given),36.5%
13,CC(C)C(=O)N1CC[C@H]2N(C)CC[C@@]2(C(=O)Nc2cccnc2)CC1,-22.2%
14,Cc1ccc(C)c(C(O)CN(C)Cc2nnc3ccccn23)c1 (stereo not given),23.3%
15,CCc1oc(C(=O)N(C)Cc2nonc2C)cc1CN(CC)CC,35.7%
16,Cn1nnc2c1CCN(Cc1ccncc1)C2COCc1ccccc1 (stereo not given),17.2%
17,CC(C)OCCOCc1cccc(NC(=O)NCc2cnn(C)c2)c1,50.4%
18,CC(=O)N1CCC(N[C@@H]2CC[C@@H]2NS(=O)(=O)c2cccnc2)CC1,46.9%
19,OC1(CNCCSc2ccccn2)CCCNC1 (stereo not given),38.3%
20,CN(Cc1ccncc1)C(CO)c1cccc(F)c1 (stereo not given),68.5%
21,CCCS(=O)(=O)N1CCC2(CC1)CN(c1ccccn1)CCO2,0%
22,COc1ncccc1CN1Cc2nnn(C)c2C(COCC2CC2)C1 (stereo not given),28.4%
23,CN1CCN(C2COC3(CCN(CC4CC4)CC3)C2)CC1 (stereo not given),-30.1%
24,Cn1ccc(C(=O)N2C[C@H]3CCC[C@@]3(COCc3cccnc3)C2)n1,3.69%
25,CCCS(=O)(=O)CCN1CCN(C(C#N)c2ccccc2)CC1 (stereo not given),-4.93%
26,O=C(c1cccnc1)N1CCCC(Cc2nccs2)C1 (stereo not given),-9.27%
27,Cn1nnc2c1CCN(Cc1ccco1)C2COCc1ccccc1 (stereo not given),-48.4%

row,Compound,INHIBITION
1,CNc1nc(CNC(=O)Nc2ccc(OC(C)C)cc2F)cs1,72.3%
2,Fc1ccc(OCC2CCCO2)c(NCc2noc(C3CC3)n2)c1 (stereo not given),35.5%
3,COc1cccc(CN(C)Cc2nc(C(C)C)no2)c1,61.9%
4,CC(C)c1nnc2n1CCN(C(=O)c1cnc(C3CC3)s1)C2,43.1%
5,CNc1cc(CCNC(=O)C2CCCC2)nc(-c2ccccn2)n1,-9.34%
6,CNc1c(NCc2ccco2)c(=O)c1=O,33.5%
7,Cc1cc(C)n(CC2CCCN2C(=O)c2cccc3c2OCO3)n1 (stereo not given),25.15%
8,NC1(c2nc(-c3cccs3)cc(=O)[nH]2)CCCC1,-35.8%
9,CCOCCCNC(=O)Nc1ccc(F)c(C(N)=O)c1,7.67%
10,Cc1ccc2c(c1)CN(C(=O)C1CCCCC1)C(CN(C)C)CO2 (stereo not given),60.3%
11,COc1ccc(CNc2cnn(CC(F)F)c2)cc1,64.9%
12,Cn1ncc2c(=O)[nH]c(CN3CCCc4cc(F)ccc43)nc21,31.7%
13,Cc1nc(C2CCCN2Cc2ccn(C)c(=O)c2)no1 (stereo not given),5.7%
14,COc1cc(NC(=O)N(C)CCC2CC2)ncn1,4.82%
15,COC(=O)C(C)(C)NC(=O)c1cnc(C(C)(C)C)s1,25.1%
16,COc1ccccc1OC1CCN(Cc2cccnc2)CC1,5.91%
17,CCOCc1cncc2c1CCN(C(=O)c1cscn1)C2,62%
18,COc1cc2c(cc1CNC(Cc1cccs1)c1nccs1)OCO2 (stereo not given),20.07%
19,N#CCCN(CC(=O)Nc1ccc(Br)cc1Cl)Cc1cccnc1,64.3%
20,Cc1cc(NC(=O)c2ccc(F)cc2Br)n(C)n1,-18.5%
21,NC(=O)CN1CCCN(C(=O)Cc2ccc(F)cc2)CC1,5.03%
22,CNS(=O)(=O)CC(=O)NCc1cc2c(s1)CCC(C)(C)C2,-19.3%
23,O=C1COc2ccc(C(=O)NS(=O)(=O)c3ccccc3Cl)cc2N1,14.1%
24,Cc1nc(NC(=O)c2ccc(-n3ncc(C#N)c3N)cc2)sc1C,50.3%
25,Cc1cc(C)cc(NC(=O)Nc2c(O)c3ccccc3oc2=O)c1,59.8%
26,O=c1cc(Cn2cncn2)nc2n1CCCN(Cc1ccoc1)C2,20.5%
27,Cc1cccc(C(=O)Nc2cccc3c2CCCC3)n1,-45.5%

row,Compound,INHIBITION
1,C[C@H]1C(=O)NC[C@H]2CN(CCc3ccccc3)C[C@H]21,-23.3%
2,CCNC(=O)NC(=O)CN1CCC(c2c[nH]c3ccc(OC)cc23)CC1,62.6%
3,OC(CNCc1nnc2ccccn12)c1ccc2c(c1)OCCCO2 (stereo not given),17%
4,COc1ccc(NC(=O)c2cnc(N(C)C3CCCCC3)nc2N)cc1,35.7%
5,Cc1nc(N2CCCC2)nc2c1CCN(C(=O)CC1CCCC1)CC2,-10.3%
6,CS(=O)(=O)N[C@@H]1CN(C(=O)c2ccccn2)[C@@H]2CCCO[C@@H]21,37.5%
7,O=C(N[C@@H]1C[C@@H]2CC[C@H]1C2)C1(Oc2ccc(Cl)cc2)CCNCC1,9.72%
8,COc1ccc(CNc2ncnc3c2NC(=O)CN3)cc1,45.8%
9,Cc1nn(CC(=O)N2CCC3(CN(C)C(=O)O3)C2)c(=O)c2ccccc12 (stereo not given),15.4%
10,CC(C)(C)NCc1ccc(OCc2ccc3c(c2)OCCO3)cc1,-47.8%
11,NCc1n[nH]c(-c2ccc(Br)cc2)n1,-34.4%
12,Cc1cc(O)c(OCC(=O)Nc2nc3c(s2)CCCCC3)cn1,54.9%
13,Cc1c(C(=O)NCC2CCCO2)nnn1-c1cccc2c1CCN(C)C2 (stereo not given),29.2%
14,Cc1cc(CNCC2CCCN(C(=O)OC(C)(C)C)C2)no1 (stereo not given),39%
15,O=C(Cc1csc(-c2ccccc2)n1)N[C@@H](C(=O)O)c1ccccc1,-3.11%
16,Fc1ccccc1CN1CCCC(NC2CCOCC2)C1 (stereo not given),49.4%
17,CCc1cc(NCc2cccnc2N2CCCCC2)n2ncnc2n1,36.2%
18,CCOc1ccnc(N2CCN(C(=O)c3cnc[nH]3)CC2)n1,31.8%
19,COc1ccc(CNCc2c(C(C)C)nn(C)c2N(C)C)cn1,19.2%
20,CCc1ccc(CN2CCCn3c(nc(Cn4ccnc4)cc3=O)C2)o1,-2.17%
21,C=C(C)COc1ccc(C(CC(=O)OC)c2oc(C)cc(=O)c2O)cc1 (stereo not given),-24.7%
22,CC(=O)c1cccc(NC(=O)CN2CCCCC2C2OCCO2)c1 (stereo not given),1.81%
23,CNc1cncc(C2CCCN2C(=O)c2ccc3c(c2)OCCO3)n1 (stereo not given),30.8%
24,O=C(c1cccc(Cl)c1)N1CC[C@H]2[C@H]1CCN2CC1CCOCC1,30.1%
25,Oc1cc(-c2cccs2)nc(C2CCCN(CC3=CCCOC3)C2)n1 (stereo not given),23.9%
26,Cc1ccc(C(=O)NCCS(=O)(=O)N2CCSCC2)o1,44.9%
27,NC(=O)COc1cccc(C(=O)NCc2ccc(Cl)s2)c1,3.03%

row,Compound,INHIBITION
1,CN(C)C(=O)N1C[C@@H]2CCCO[C@@H]2[C@H](N(C)Cc2ccco2)C1,41.8%
2,CS(=O)(=O)NC1CCN(C(=O)NCc2ccccn2)CC1,-27.9%
3,CCCn1cnnc1CNC1CCCC1,9.91%
4,Cc1nc(N2CCC(O)(c3ccc(F)cc3)CC2)c2c(C)nn(C)c2n1,51.2%
5,Cc1ccc(C(=O)NCCCN(C)S(C)(=O)=O)c(=O)[nH]1,40.4%
6,CNC(=O)CC1COCCN1C(=O)C1(c2ccc(Cl)cc2)CCC1 (stereo not given),52.1%
7,Cc1ccnc(C(NC(=O)c2sc(C)nc2C)C2CC2)n1 (stereo not given),63.5%
8,c1coc(-c2noc(CN3CCc4cncnc4C3)n2)c1,26.43%
9,CCc1cc(N[C@H]2CCC[C@H]2CO)n2nc(C)c(C)c2n1,16.3%
10,COCc1csc(NC(=O)N2CCC(Cc3cnn(C)c3)C2)n1 (stereo not given),-27.8%
11,CCc1noc(CN2CCN(C(=O)C3CC3)CC2)n1,54.4%
12,Cc1noc([C@H]2C[C@H]3OCC[C@H]3N(Cc3ccc4c(c3)OCO4)C2)n1,17.6%
13,Cc1ccc(-c2nc(CN3CCCC(Cn4cncn4)C3)no2)cc1 (stereo not given),-28.3%
14,O=S(=O)(c1c(N2CCCCC2)ccc2nonc12)N1CCCCC1,8.41%
15,CCc1nccn1C1CCCN(C(=O)c2csc(NC(C)=O)n2)C1 (stereo not given),20.1%
16,CC1CN(C(=O)NCc2cnn(-c3ccc(F)cc3F)c2)CCO1 (stereo not given),-2.55%
17,Cc1ccccc1CN(CCN(C)C)Cc1ccc(C(=O)O)cc1,-4.37%
18,COCC(=O)N1C[C@H]2CNC[C@@]2(C(=O)NCc2cccc3[nH]ccc23)C1,13.1%
19,CCC1CN(CC(=O)Nc2cc(C)nn2C)CCO1 (stereo not given),23.4%
20,Cc1ccc(CN2CCn3c(CNC(=O)c4cccn4C)cnc3C2)s1,54.7%
21,N#Cc1cnn(-c2ccc(C(=O)N(C3CCCCC3)C3CC3)cc2)c1N,17.5%
22,O=C(Cc1ccon1)N1CCc2cc(Br)sc2C1,-28.9%
23,CC(C)OCCN1CCC(Nc2ncc(Br)cn2)CC1,28.7%
24,CCCN(CCc1ccccc1)c1ncnc2oc(C)nc12,25.4%
